Measured values from PubChem BioAssay (Tox21).
Records with an inconclusive call do not appear. Unmarked numbers belong to inactive results. Calls come from the whole dose curve.

Experiment: p53 small molecule agonists, cell-based qHTS assay with rat liver microsomes (AID 1963578)
Settings: HCT-116 p53RE-bla, beta-lactamase ratio, 16 h; series mostly up to 66 µM; activation: at the top concentration
In short: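 Cells carrying a p53 response element–beta-lactamase reporter were plated and rested 5 h, then dosed with compound in DMSO plus rat liver microsomes and NADPH, each at 0.5 mg/mL final. After 16 h at 37 C, LiveBLAzer substrate was added for 2 h.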
% is set by controls: 0 for no effect and ±100 for the full control effect.

Row | Structure (SMILES) | activation
1 | O=c1[nH]c(=O)n([C@H]2C[C@H](O)[C@@H](CO)O2)cc1I | -0.0718% [at 30.3 µM]
2 | CC[N+](CC)(CC)CCOc1cccc(OCC[N+](CC)(CC)CC)c1OCC[N+](CC)(CC)CC | -0.0793% [at 30.3 µM]
3 | C[N+]1(C)[C@@H]2CC(OC(=O)[C@H](CO)c3ccccc3)C[C@H]1[C@@H]1O[C@@H]12 (stereo partly drawn) | 0.837% [at 30.3 µM]
4 | C[C@@H]1C[C@H]2[C@@H]3CCC4=CC(=O)C=C[C@]4(C)[C@@]3(F)[C@@H](O)C[C@]2(C)[C@H]1C(=O)CO | -6.01% [at 30.3 µM]
5 | C[C@H]1C[C@H]2[C@@H]3CCC4=CC(=O)C=C[C@]4(C)[C@@]3(F)[C@@H](O)C[C@]2(C)[C@@]1(O)C(=O)COP(=O)(O)O | -0.345%
6 | CCOC(=O)OC(C)OC1=C(C(=O)Nc2ccccn2)N(C)S(=O)(=O)c2ccccc21 (stereo not drawn) | -0.358% [at 30.3 µM]
7 | C[N+](C)(C)CC(O)CC(=O)[O-] (stereo not drawn) | 0.12% [at 30.3 µM]
8 | Cc1cccc(C)c1OCC(C)N (stereo not drawn) | -0.507% [at 30.3 µM]
9 | CC1=NS(=O)(=O)c2cc(Cl)ccc2N1 | -0.39% [at 30.3 µM]
10 | CC(C)NCC(O)c1ccc(NS(C)(=O)=O)cc1 (stereo not drawn) | 1.05%
11 | CC[C@H]1OC(=O)[C@H](C)[C@@H](O[C@H]2C[C@@](C)(OC)[C@@H](O)[C@H](C)O2)[C@H](C)[C@@H](O[C@@H]2O[C@H](C)C[C@H](N(C)C)[C@H]2O)[C@](C)(OC)C[C@@H](C)C(=O)[C@H](C)[C@@H](O)[C@]1(C)O | -2.44%
12 | CC[C@H]1OC(=O)[C@H](C)[C@@H](O[C@H]2C[C@@](C)(OC)[C@@H](O)[C@H](C)O2)[C@H](C)[C@@H](O[C@@H]2O[C@H](C)C[C@H](N(C)C)[C@H]2O)[C@](C)(O)C[C@@H](C)C(=O)[C@H](C)[C@@H](O)[C@]1(C)O | -0.019% [at 30.3 µM]
13 | NCCCNCCSP(=O)(O)O | 0.418% [at 5.99 µM]
14 | NS(=O)(=O)c1cc2c(cc1Cl)NC(C(Cl)Cl)NS2(=O)=O (stereo not drawn) | -2.77% [at 30.3 µM]
15 | CCOC(=O)[C@H](CCc1ccccc1)N[C@@H](C)C(=O)N1CCC[C@H]1C(=O)O | -0.0137% [at 30.3 µM]
16 | COC(=O)[C@@H]1[C@H]2C[C@H]3c4[nH]c5ccccc5c4CCN3C[C@@H]2CC[C@@H]1O | -0.123% [at 30.3 µM]
17 | Oc1cccc(O)c1O | 0.644%
18 | COc1cc(C(=O)NC2CCCNC2)cc(OC)c1OC (stereo not drawn) | 0.18% [at 30.3 µM]
19 | CCN[C@@H]1C[C@H](N)[C@@H](OC2OC(CN)=CCC2N)[C@H](O)[C@H]1O[C@H]1OC[C@](C)(O)[C@H](NC)[C@H]1O (stereo partly drawn) | -0.776% [at 0.249 µM]
20 | O=C(O)CCNC(=O)c1ccccc1 | 0.326% [at 30.3 µM]

Row | Structure (SMILES) | activation
21 | CN1CCN(C(c2ccccc2)c2ccccc2)CC1 | -0.417% [at 30.3 µM]
22 | CCCN(CCC)C(=O)C(CCC(=O)O)NC(=O)c1ccccc1 (stereo not drawn) | -2.92% [at 30.3 µM]
23 | CNS(=O)(=O)Cc1ccc2[nH]cc(CCN(C)C)c2c1 | -1.71% [at 30.3 µM]
24 | CCN(CC)CCNC(=O)c1cc(S(C)(=O)=O)ccc1OC | 3.1% [at 30.3 µM]
25 | CCOC(=O)[C@H](CCc1ccccc1)N[C@@H](C)C(=O)N1[C@H](C(=O)O)C[C@@H]2CCC[C@@H]21 | 0.0607% [at 30.3 µM]
26 | Nc1ccc(S(=O)(=O)NC(=O)c2ccccc2)cc1 | -1.14% [at 30.3 µM]
27 | CN1CCN(c2c(F)cc3c(=O)c(C(=O)O)cn(CCF)c3c2F)CC1 | -2.43% [at 30.3 µM]
28 | CCn1cc(C(=O)O)c(=O)c2cnc(N3CCCC3)nc21 | -0.037% [at 5.99 µM]
29 | CCn1cc(C(=O)O)c(=O)c2cc(F)c(N3CCNCC3)cc21 | 0.37% [at 30.3 µM]
30 | Cc1[nH]cnc1CN1CCc2c(c3ccccc3n2C)C1=O | 1.02% [at 30.3 µM]
31 | CC(C)(C)NCC(O)COc1cccc2c1C[C@H](O)[C@H](O)C2 (stereo partly drawn) | -2.97% [at 30.3 µM]
32 | O=C(Oc1ccccc1C(=O)O)c1ccccc1O | 5.77% [at 30.3 µM]
33 | C[n+]1ccccc1/C=N/O | 1.31% [at 30.3 µM]
34 | CC12CCC(CC1=O)C2(C)C (stereo not drawn) | -0.503%
35 | COC(=O)CCc1ccc(OCC(O)CNC(C)C)cc1 (stereo not drawn) | 0.229% [at 30.3 µM]
36 | NCCCCCC(=O)O | 0.036% [at 30.3 µM]
37 | CCOc1cc(N)c(Cl)cc1C(=O)NCC1CN(Cc2ccc(F)cc2)CCO1 (stereo not drawn) | -1% [at 30.3 µM]
38 | CCCc1nn(C)c2c(=O)[nH]c(-c3cc(S(=O)(=O)N4CCN(C)CC4)ccc3OCC)nc12 | -3.29% [at 30.3 µM]
39 | Cc1ccc(S(=O)(=O)NC(=O)NN2CC3CCCC3C2)cc1 (stereo not drawn) | -1.29% [at 30.3 µM]

Experiment: p53 small molecule agonists, cell-based qHTS assay with human liver microsomes: qHTS cell viability counter screen (AID 1963579); note: nearly all actives have a fitted effect of over 45% in size
Settings: p53RE-bla HCT-116 viability, ATP luminescence, 16 h, HLM; series mostly up to 66 µM; activity change, negative = cytotoxicity: at the top concentration
In short: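 Cytotoxicity counter screen: p53RE-bla, 4,000 cells/well; 5 h settle, 37 C/5% CO2; cpd + HLM 0.5 mg/mL + NADPH 0.5 mg/mL (final); 16 h, 37 C; CellTiter-Glo, 30 min RT, luminescence.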

Row | Structure (SMILES) | activity change, negative = cytotoxicity
40 | O=c1[nH]c(=O)n([C@H]2C[C@H](O)[C@@H](CO)O2)cc1I | -2.03% [at 30.3 µM]
41 | CC[N+](CC)(CC)CCOc1cccc(OCC[N+](CC)(CC)CC)c1OCC[N+](CC)(CC)CC | 15.3% [at 30.3 µM]
42 | C[N+]1(C)[C@@H]2CC(OC(=O)[C@H](CO)c3ccccc3)C[C@H]1[C@@H]1O[C@@H]12 (stereo partly drawn) | -3.16% [at 30.3 µM]
43 | C[C@@H]1C[C@H]2[C@@H]3CCC4=CC(=O)C=C[C@]4(C)[C@@]3(F)[C@@H](O)C[C@]2(C)[C@H]1C(=O)CO | 11.9% [at 30.3 µM]
44 | C[C@H]1C[C@H]2[C@@H]3CCC4=CC(=O)C=C[C@]4(C)[C@@]3(F)[C@@H](O)C[C@]2(C)[C@@]1(O)C(=O)COP(=O)(O)O | 5.31%
45 | CCOC(=O)OC(C)OC1=C(C(=O)Nc2ccccn2)N(C)S(=O)(=O)c2ccccc21 (stereo not drawn) | -7.14% [at 30.3 µM]
46 | C[N+](C)(C)CC(O)CC(=O)[O-] (stereo not drawn) | -4.43% [at 30.3 µM]
47 | Cc1cccc(C)c1OCC(C)N (stereo not drawn) | 0.1% [at 30.3 µM]
48 | CC1=NS(=O)(=O)c2cc(Cl)ccc2N1 | 0.718% [at 30.3 µM]
49 | CC(C)NCC(O)c1ccc(NS(C)(=O)=O)cc1 (stereo not drawn) | 0.63%
50 | CC[C@H]1OC(=O)[C@H](C)[C@@H](O[C@H]2C[C@@](C)(OC)[C@@H](O)[C@H](C)O2)[C@H](C)[C@@H](O[C@@H]2O[C@H](C)C[C@H](N(C)C)[C@H]2O)[C@](C)(OC)C[C@@H](C)C(=O)[C@H](C)[C@@H](O)[C@]1(C)O | 9.8%
51 | CC[C@H]1OC(=O)[C@H](C)[C@@H](O[C@H]2C[C@@](C)(OC)[C@@H](O)[C@H](C)O2)[C@H](C)[C@@H](O[C@@H]2O[C@H](C)C[C@H](N(C)C)[C@H]2O)[C@](C)(O)C[C@@H](C)C(=O)[C@H](C)[C@@H](O)[C@]1(C)O | 8.09% [at 30.3 µM]
52 | NCCCNCCSP(=O)(O)O | -1.63% [at 5.99 µM]
53 | NS(=O)(=O)c1cc2c(cc1Cl)NC(C(Cl)Cl)NS2(=O)=O (stereo not drawn) | 0.0763% [at 30.3 µM]
54 | CCOC(=O)[C@H](CCc1ccccc1)N[C@@H](C)C(=O)N1CCC[C@H]1C(=O)O | -14.5% [at 30.3 µM]
55 | COC(=O)[C@@H]1[C@H]2C[C@H]3c4[nH]c5ccccc5c4CCN3C[C@@H]2CC[C@@H]1O | 7.11% [at 30.3 µM]
56 | Oc1cccc(O)c1O | 4.2%
57 | COc1cc(C(=O)NC2CCCNC2)cc(OC)c1OC (stereo not drawn) | 4.4% [at 30.3 µM]
58 | CCN[C@@H]1C[C@H](N)[C@@H](OC2OC(CN)=CCC2N)[C@H](O)[C@H]1O[C@H]1OC[C@](C)(O)[C@H](NC)[C@H]1O (stereo partly drawn) | 1.03% [at 0.249 µM]
59 | O=C(O)CCNC(=O)c1ccccc1 | 3.09% [at 30.3 µM]

Row | Structure (SMILES) | activity change, negative = cytotoxicity
60 | CN1CCN(C(c2ccccc2)c2ccccc2)CC1 | 20.2% [at 30.3 µM]
61 | CCCN(CCC)C(=O)C(CCC(=O)O)NC(=O)c1ccccc1 (stereo not drawn) | 1.34% [at 30.3 µM]
62 | CNS(=O)(=O)Cc1ccc2[nH]cc(CCN(C)C)c2c1 | 0.288% [at 30.3 µM]
63 | CCN(CC)CCNC(=O)c1cc(S(C)(=O)=O)ccc1OC | 14.4% [at 30.3 µM]
64 | CCOC(=O)[C@H](CCc1ccccc1)N[C@@H](C)C(=O)N1[C@H](C(=O)O)C[C@@H]2CCC[C@@H]21 | -6.54% [at 30.3 µM]
65 | Nc1ccc(S(=O)(=O)NC(=O)c2ccccc2)cc1 | 0.925% [at 30.3 µM]
66 | CN1CCN(c2c(F)cc3c(=O)c(C(=O)O)cn(CCF)c3c2F)CC1 | -10.4% [at 30.3 µM]
67 | CCn1cc(C(=O)O)c(=O)c2cnc(N3CCCC3)nc21 | 17.3% [at 5.99 µM]
68 | CCn1cc(C(=O)O)c(=O)c2cc(F)c(N3CCNCC3)cc21 | -0.214% [at 30.3 µM]
69 | Cc1[nH]cnc1CN1CCc2c(c3ccccc3n2C)C1=O | 8.65% [at 30.3 µM]
70 | CC(C)(C)NCC(O)COc1cccc2c1C[C@H](O)[C@H](O)C2 (stereo partly drawn) | -0.752% [at 30.3 µM]
71 | O=C(Oc1ccccc1C(=O)O)c1ccccc1O | -2.12% [at 30.3 µM]
72 | C[n+]1ccccc1/C=N/O | -11.1% [at 30.3 µM]
73 | CC12CCC(CC1=O)C2(C)C (stereo not drawn) | -10.8%
74 | COC(=O)CCc1ccc(OCC(O)CNC(C)C)cc1 (stereo not drawn) | 3.49% [at 30.3 µM]
75 | NCCCCCC(=O)O | 2.68% [at 30.3 µM]
76 | CCOc1cc(N)c(Cl)cc1C(=O)NCC1CN(Cc2ccc(F)cc2)CCO1 (stereo not drawn) | -9.55% [at 30.3 µM]
77 | CCCc1nn(C)c2c(=O)[nH]c(-c3cc(S(=O)(=O)N4CCN(C)CC4)ccc3OCC)nc12 | -1.19% [at 30.3 µM]
78 | Cc1ccc(S(=O)(=O)NC(=O)NN2CC3CCCC3C2)cc1 (stereo not drawn) | -9.39% [at 30.3 µM]
